In PubChem BioAssay AID1159580 (chemical genetic matrix, 2015):
Where “and” joins values, the source holds several entries; their conditions need not be identical. Identical values can stand only once. The whole screen tested about 5,500 compounds, of which about 2,000 (36%) were called active. Not shown: some 18% with an inconclusive outcome. Rule as the data show it: active = normalized growth mostly below about 0.91 (no sharp cut-off); inconclusive = no clear call, values can overlap the other calls; inactive = mostly above about 0.92. The list shows a part of the results.

Experiment: chemical genetic growth profiling, strain panel (AID 1159580);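 also: tested at 20 µM; growth read once vehicle control cultures reached saturation at 30 °C; 1 = growth at the plate median or of vehicle wells; lower values mean less growth of the strain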
Settings: S. cerevisiae deletion strains, growth OD
[1] = locus YGR078C, strain PAC10, hits give low values
[2] = locus YMR307W, strain GAS1, hits give low values
[3] = locus YNL322C, strain KRE1, hits give low values

Measured: normalized growth

CN(C)C1C(=O)C(C(N)=O)=C(O)C2(O)C(=O)C3=C(O)c4c(O)ccc(Cl)c4C(O)C3CC12 (stereo not given)
inactive: locus YAL040C, strain CLN3, hits give low values 1 | locus YCL061C, strain MRC1 (second series), hits give low values 1 | locus YDR150W, strain NUM1, hits give low values 0.997 | locus YDR363W, strain ESC2, hits give low values 1 | locus YER002W, strain NOP16, hits give low values 1 | [1] 0.989 | locus YJR075W, strain HOC1, hits give low values 0.999 | [2] 0.978 | locus YNL175C, strain NOP13, hits give low values 1.02 | locus YNL197C, strain WHI3, hits give low values 0.979 | locus YNL224C, strain SQS1, hits give low values 0.996 | [3] 0.995 | locus YOR083W, strain WHI5 (second series), hits give low values 0.995 | locus YPL241C, strain CIN2, hits give low values 1.01

CN(C)[C@@H]1C(=O)C(C(N)=O)=C(O)[C@@]2(O)C(=O)C3=C(O)c4c(O)ccc(Cl)c4[C@@H](O)[C@H]3C[C@@H]12
inactive: locus YAL013W, strain DEP1, hits give low values 1 | locus YAL021C, strain ccr4, hits give low values 0.971 | locus YAL026C, strain drs2, hits give low values 1 | locus YAL030W, strain snc1, hits give low values 0.984 | locus YBL061C, strain skt5, hits give low values 0.98 | locus YBR009C, strain hhf1, hits give low values 1.04 | locus YBR021W, strain FUR4, hits give low values 0.945 | locus YBR023C, strain chs3, hits give low values 0.982 | locus YBR171W, strain sec66, hits give low values 0.978 | locus YBR229C, strain ROT2, hits give low values 1 | locus YBR231C, strain swc5, hits give low values 0.991 | locus YBR279W, strain paf1, hits give low values 0.994 | locus YCL011C, strain gbp2, hits give low values 1.06 | locus YCL016C, strain dcc1, hits give low values 0.964 | locus YCL029C, strain bik1, hits give low values 0.992 | locus YCL061C, strain MRC1, hits give low values 0.992 | locus YCL069W, strain vba3, hits give low values 0.997 | locus YCR088W, strain abp1, hits give low values 0.993 | locus YDL005C, strain med2, hits give low values 0.983 | locus YDL035C, strain GPR1, hits give low values 1.01 | locus YDL040C, strain nat1, hits give low values 0.992 | locus YDL074C, strain BRE1, hits give low values 0.994 | locus YDL101C, strain DUN1, hits give low values 1 | locus YDL134C, strain PPH21, hits give low values 1 | locus YDL185W, strain tfp1, hits give low values 0.984 | locus YDL192W, strain arf1, hits give low values 0.982 | locus YDR001C, strain nth1, hits give low values 0.977 | locus YDR069C, strain doa4, hits give low values 0.969 | locus YDR101C, strain arx1, hits give low values 0.999 | locus YDR137W, strain rgp1, hits give low values 0.921 | locus YDR159W, strain sac3, hits give low values 1.06 | locus YDR162C, strain NBP2, hits give low values 1.02 | locus YDR195W, strain ref2 1 | locus YDR297W, strain sur2, hits give low values 0.979 | locus YDR318W, strain mcm21, hits give low values 0.997 | locus YDR334W, strain swr1, hits give low values 0.95 | locus YDR335W, strain msn5, hits give low values 0.98 | locus YDR388W, hits give low values 0.983 | locus YDR392W, strain spt3, hits give low values 0.854 | locus YDR502C, strain sam2, hits give low values 0.981 | locus YEL003W, strain gim4, hits give low values 0.98 | locus YEL037C, strain rad23, hits give low values 0.99 | locus YEL061C, strain CIN8 (second series), hits give low values 0.988 | locus YEL061C, strain CIN8, hits give low values 1 | locus YER015W, strain faa2, hits give low values 0.988 | locus YER016W, strain bim1, hits give low values 0.994 | locus YER110C, hits give low values 0.98 | locus YER111C, strain swi4, hits give low values 0.994 | locus YER155C, strain BEM2 (second series), hits give low values 0.932 | locus YER155C, strain BEM2, hits give low values 1.01 | locus YER167W, strain BCK2, hits give low values 1.01 | locus YFR010W, strain ubp6, hits give low values 0.991 | locus YGL078C, strain dbp3, hits give low values 0.988 | locus YGL086W, strain mad1, hits give low values 0.986 | locus YGL167C, strain pmr1, hits give low values 0.988 | locus YGL173C, strain kem1, hits give low values 0.985 | locus YGL227W, strain vid30, hits give low values 0.982 | locus YGL240W, strain doc1, hits give low values 0.95 | locus YGL248W, strain PDE1, hits give low values 0.988 | locus YGL253W, strain hxk2, hits give low values 0.981 | [1] 0.989 | locus YGR135W, strain pre9, hits give low values 0.974 | locus YGR252W, strain gcn5, hits give low values 0.879 | locus YHR013C, strain ard1, hits give low values 0.973 | locus YHR027C, strain rpn1, hits give low values 0.965 | locus YHR030C, strain SLT2, hits give low values 1 and 1.02 | locus YHR079C, strain IRE1 (second series), hits give low values 0.976 | locus YHR079C, strain IRE1, hits give low values 1.04 | locus YHR094C, strain hxt1, hits give low values 0.981 | locus YHR129C, strain ARP1, hits give low values 1.01 | locus YHR142W, strain chs7, hits give low values 0.981 | locus YHR200W, strain rpn10, hits give low values 0.987 | locus YIL066C, strain RNR3, hits give low values 1.01 | locus YIL073C, strain SPO22, hits give low values 0.992 | locus YIL125W, strain kgd1, hits give low values 0.983 | locus YIR030C, strain dcg1, hits give low values 0.98 | locus YJL092W, strain hpr5, hits give low values 0.987 | locus YJL095W, strain BCK1 (second series), hits give low values 0.98 | locus YJL095W, strain BCK1, hits give low values 0.998 and 1.03 | locus YJL115W, strain asf1, hits give low values 0.98 | locus YJL129C, strain trk1, hits give low values 0.984 | locus YJL134W, strain LCB3, hits give low values 1 | locus YJL154C, strain vps35, hits give low values 0.976 | locus YJL164C, strain tpk1, hits give low values 1 | locus YJL166W, strain qcr8, hits give low values 0.93 | locus YJL168C, strain set2, hits give low values 0.983 | locus YJL187C, strain SWE1 (second series), hits give low values 0.995 | locus YJL187C, strain SWE1, hits give low values 0.988 | locus YJR043C, strain POL32, hits give low values 0.984 | locus YJR066W, strain TOR1, hits give low values 0.97 | locus YKL009W, strain mrt4, hits give low values 1 | locus YKL068W, hits give low values 0.986 | locus YKL085W, strain MDH1 (second series), hits give low values 0.975 | locus YKL085W, strain MDH1, hits give low values 0.975 | locus YKL160W, strain elf1, hits give low values 0.93 | locus YKL190W, strain CNB1, hits give low values 1 | locus YKR001C, strain vps1, hits give low values 0.976 | locus YKR026C, strain gcn3, hits give low values 0.998 | locus YKR091W, strain srl3, hits give low values 0.98 | locus YLL001W, strain dnm1, hits give low values 0.921 | locus YLL026W, hits give low values 0.983 | locus YLL041C, strain sdh2, hits give low values 0.993 | locus YLR027C, strain aat2, hits give low values 1.01 | locus YLR039C, strain RIC1, hits give low values 0.995 | locus YLR058C, strain SHM2, hits give low values 0.998 | locus YLR102C, strain apc9, hits give low values 0.981 | locus YLR113W, strain HOG1, hits give low values 1.03 | locus YLR221C, strain rsa3, hits give low values 0.956 | locus YLR258W, strain gsy2, hits give low values 0.992 | locus YLR262C, strain YPT6 (second series), hits give low values 0.938 | locus YLR262C, strain YPT6, hits give low values 1.01 | locus YLR268W, strain sec22, hits give low values 0.954 | locus YLR320W, strain mms22, hits give low values 0.947 | locus YLR330W, strain CHS5, hits give low values 1.01 | locus YLR342W, strain FKS1 (second series), hits give low values 0.952 | locus YLR342W, strain FKS1, hits give low values 0.99 | locus YLR357W, strain rsc2, hits give low values 0.93 | locus YLR370C, strain arc18, hits give low values 0.979 | locus YLR371W, strain rom2, hits give low values 0.976 | locus YLR384C, strain iki3, hits give low values 0.975 | locus YLR418C, strain cdc73, hits give low values 0.939 | locus YML016C, strain PPZ1, hits give low values 0.999 | locus YML032C, strain rad52, hits give low values 0.988 | locus YML120C, strain ndi1, hits give low values 0.928 | locus YML124C, strain tub3, hits give low values 0.982 | locus YMR058W, strain fet3, hits give low values 0.934 | locus YMR078C, strain ctf18, hits give low values 0.982 | locus YMR125W, strain sto1, hits give low values 0.918 | locus YMR129W, hits give low values 0.989 | locus YMR205C, strain PFK2, hits give low values 0.938 | locus YMR223W, strain ubp8, hits give low values 0.977 | locus YMR231W, strain pep5, hits give low values 0.991 | [2] 1.02 | locus YNL067W, strain RPL9B, hits give low values 0.997 | locus YNL071W, strain lat1, hits give low values 0.992 | locus YNL128W, strain TEP1, hits give low values 1.01 | locus YNL183C, strain NPR1, hits give low values 0.966 | locus YNL209W, strain ssb2, hits give low values 0.975 | locus YNL233W, strain BNI4, hits give low values 0.993 | locus YNL248C, strain rpa49, hits give low values 0.956 | locus YNL250W, strain rad50, hits give low values 0.99 | locus YNL271C, strain bni1, hits give low values 0.983 | locus YNL298W, strain CLA4, hits give low values 0.993 | locus YNL307C, strain MCK1, hits give low values 0.994 | locus YNL322C, strain KRE1 (second series), hits give low values 0.98 | [3] 0.999 | locus YNR049C, strain mso1, hits give low values 0.978 | locus YNR052C, strain pop2, hits give low values 0.998 | locus YOL012C, strain htz1 0.761 | locus YOL147C, strain pex11, hits give low values 0.983 | locus YOR001W, strain rrp6, hits give low values 1.05 | locus YOR061W, strain CKA2, hits give low values 1 | locus YOR069W, strain VPS5, hits give low values 1 | locus YOR070C, strain gyp1, hits give low values 1.01 | locus YOR080W, strain dia2, hits give low values 0.981 | locus YOR083W, strain WHI5, hits give low values 0.941 | locus YOR106W, strain vam3, hits give low values 0.942 | locus YOR136W, strain idh2, hits give low values 0.979 | locus YOR144C, strain elg1, hits give low values 0.986 | locus YOR184W, strain ser1, hits give low values 0.995 | locus YOR231W, strain MKK1, hits give low values 1.04 | locus YOR265W, strain rbl2, hits give low values 0.982 | locus YOR270C, strain vph1, hits give low values 0.966 | locus YOR290C, strain snf2, hits give low values 0.958 | locus YOR316C, strain cot1, hits give low values 0.982 | locus YPL051W, strain arl3, hits give low values 0.973 | locus YPL055C, strain LGE1, hits give low values 0.992 | locus YPL078C, strain atp4, hits give low values 0.934 | locus YPL106C, strain sse1, hits give low values 0.911 | locus YPL240C, strain hsp82, hits give low values 0.993 | locus YPL256C, strain CLN2, hits give low values 1.02 | locus YPR119W, strain clb2, hits give low values 0.983 | locus YPR141C, strain kar3, hits give low values 0.981 | locus YPR163C, strain tif3, hits give low values 0.98 | locus YPR167C, strain met16, hits give low values 0.985 | strain wtn01, hits give low values 0.955
